Hit rate of the full screen: of about 93,000 compounds, about 180 (0.19%) were called active.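 Rule for the calls: active = activation above the screen mean plus 3 SD, with well images confirming the hit on visual review (cut at about 28% in these data, passing the limit was not always enough); inconclusive = activation above that limit but images do not confirm it; inactive = activation not above that limit.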 What follows is part of a selection rich in actives, with near analogues and random picks from the rest.
Assay: enhancers of endothelial VCAM-1 upregulation by TNFa – imaging, HUVEC, TNFa stimulus, immunofluorescence, primary screen (AID 808);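 note: signal is the number of cytoplasmic VCAM-1 stained grains per positive cell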
Conditions: HUVEC TNFa-stimulated VCAM-1 immunofluorescence, high-content imaging; at 2 µM; active compounds read high; scaled per plate to unstimulated/TNFa-only wells

SMILES	activation
Cc1ccc(N2C(=O)c3ccccc3C2(O)c2ncc[nH]2)cc1 (configuration not stated)	-0.7% (inactive)
COc1ccccc1C(=O)C(O)c1ccccc1OC (configuration not stated)	4.6% (inactive)
O=C(Cn1cnc2c(nnn2Cc2ccc(F)cc2)c1=O)NCc1ccc2c(c1)OCO2	-6.6% (inactive)
CC(c1ccccn1)N(CCN(C)C)C(=S)Nc1ccccc1F (configuration not stated)	1.7% (inactive)
O=C(Nc1ccc(Sc2ccc(Br)cc2)cc1)c1ccco1	-2.8% (inactive)
CCN(CC(=O)Nc1ccc2c(c1)OCCO2)Cc1cc(=O)oc2cc(C)c(C)cc12	54.4% (active)
CCCC(=O)n1nc(-c2ccccc2)nc1N	25.9% (inactive)
C=C(Br)CN1CCN(CC(=C)Br)CC1	17.8% (inactive)
Cc1ccc(S(=O)(=O)N2CCCC2C(=O)NCc2ccco2)cc1 (configuration not stated)	6.4% (inactive)
O=[N+]([O-])c1ccccc1OCCCCN1CCCCC1	-6.6% (inactive)
CC1(C)OC(=O)N2CCc3ccccc3C21C (configuration not stated)	0.2% (inactive)
CCOCc1nnc(NC(=O)CSc2ccc(C)cc2)s1	5.6% (inactive)
CCC(c1nnnn1Cc1ccco1)N(CCc1ccccc1)Cc1cc2cccc(C)c2[nH]c1=O (configuration not stated)	-0.4% (inactive)
NS(=O)(=O)c1cccnc1Nc1cccc(Cl)c1	4.4% (inactive)
Cc1ccc(OCC(O)CN2CCN(CC(O)COc3ccc(C)cc3Cl)CC2)c(Cl)c1 (configuration not stated)	-1.2% (inactive)
Cc1ccc(S(=O)(=O)NCCSC(C)(C)C)cc1	-9% (inactive)
CCCN1C(=O)C(NS(=O)(=O)c2ccc(N)cc2)(C(F)(F)F)C(C(=O)OC)=C1C (configuration not stated)	1.5% (inactive)
CCC(=O)NCCc1nc2ccccc2n1CC	-6.7% (inactive)
CC(=O)c1cnn(-c2cc(Oc3ccc(F)cc3)ncn2)c1C	50.8% (active)
CC(C)OC(=O)c1cc(NC(=O)C2C3CCC(O3)C2C(=O)O)cc(C(=O)OC(C)C)c1 (configuration not stated)	15.7% (inactive)
O=C(COC(=O)C12CC3CC(CC(C3)C1)C2)NCc1ccco1	3.3% (inactive)
O=C(COc1ccc2ccccc2c1)N1CCN(C(=O)c2cccs2)CC1	-21.6% (inactive)
CCN(CC)C(=O)CSC1c2ccccc2C(=O)N1c1ccccc1 (configuration not stated)	-7.1% (inactive)
COC(=O)c1sc2ncccc2c1OCc1ccc(Cl)cc1Cl	-10.3% (inactive)
COc1cc(C)nc(N2CCCC(C(=O)NCC(C)C)C2)n1 (configuration not stated)	5.6% (inactive)
O=c1c2ccccc2nc2n1C(CSCc1cccc(C(F)(F)F)c1)CS2 (configuration not stated)	-7.9% (inactive)
CCc1ccc2oc(=O)cc(CN3CCCCC3C)c2c1 (configuration not stated)	-6.7% (inactive)
